Source: PubChem BioAssay (NCI)
Compounds without any hit were thinned out: in the full panel of roughly 83,000, 20% have a hit.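 The endpoint reported here, percent growth, reads 100 for growth as untreated, 0 for no net growth and -100 for all cells dead.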 The source made the active and inactive calls. The calls were made as follows: active = growth percent below 10; inactive = the rest.

System: MALME-3M melanoma
Assay: NCI-60 one-dose screen, 48 h (100 = growth as untreated, 0 = no growth, -100 = all killed)
Settings: 10 µM unless noted

With `CN(C)C(=S)N=Nc1c(O)[nH]c2ccccc12` as the molecule, how does the growth read?
Its growth is 30.8% (inactive).

With `NC(N)=N/N=C(/c1ccccc1)c1ccc(F)cc1` as the molecule, how does the growth read?
The growth was 36.5% (inactive).

For `CC(=O)c1cc2c(N)c(C(=O)Nc3cccc4ccccc34)sc2nc1C`, which growth is on record?
Its growth is 56.2% (inactive).

For `O=c1ccccc(-c2ccc(Br)cc2)c1O`, which growth is on record?
Its growth is 10.6% (inactive).

For `CCCCC(=O)OCC1OC(n2cnc3c(=S)nc[nH]c32)C(OC(=O)CCCC)C1OC(=O)CCCC` (centres undefined), which growth is on record?
The growth was 49.5% (inactive).

Which growth does the source give for `CC/C=C\C[C@H]1C/C=C2/C(=O)C=C[C@H]2C/C=C\CCCC(=O)O1` here?
Its growth is 75.1% (inactive).

How did the growth turn out when `CCNc1ncnc2c1cnn2C1CCCO1` (centres undefined) was run?
Its growth is 110% (inactive).

For `C=C1C(=O)O[C@H]2[C@H]1CC/C(COC(=O)NCCc1ccc(OC)c(OC)c1)=C\CC[C@@]1(C)O[C@@H]21`, which growth is on record?
The growth was 63.3% (inactive).

Which growth does the source give for `O=C(Cc1ccc(/C=C/C(=O)c2ncc[nH]2)cc1)Nc1ccc(F)cc1` here?
The growth was 96.6% (inactive).

`Clc1ccc2c(NCCCNc3nc(-n4ccnc4)nc4ccccc34)ccnc2c1` was tested. Which growth did it give?
The growth was 102% (inactive).

Which growth does the source give for `CCc1nc(N)nc(N)c1C#CC(C)c1ccc(-c2ccncc2)cc1Cl` (centres undefined) here?
Its growth is 39.6% (inactive).

For `Cc1cc2c3ccccc3ccc2[n+]2ccccc12`, which growth is on record?
Its growth is -5.59% (active).

Which growth does the source give for `COc1ccc(SC2c3ccc(C)cc3Oc3nc(N)c(C#N)c(N)c32)cc1` (centres undefined) here?
Its growth is -87.6% (active).

With `NC(=NC1C2CC3CC(C2)CC1C3)Nc1ccc(I)cc1` (centres undefined) as the molecule, how does the growth read?
The growth was -17% (active).

With `CC(=O)OCCC/C(=C/c1cc2ccccc2c2ccccc12)[N+](=O)[O-]` as the molecule, how does the growth read?
The growth was -71% (active).

For `COc1cc(C(=O)/C=C/c2cccnc2Nc2ccc(Cl)cc2)cc(OC)c1OC`, which growth is on record?
The growth was -48.1% (active).

Which growth does the source give for `CCOc1ccc(-n2nc(C(=O)Nc3cc(OC)c(OC)c(OC)c3)nc2-c2cc(OC)c(OC)c(OC)c2)cc1` here?
The growth was 85.2% (inactive).

Which growth does the source give for `CC(=O)Oc1ccc(Cl)cc1CN(C(C)=O)C1CCCCC1` here?
The growth was 111% (inactive).

How did the growth turn out when `COc1cc(-c2nn(-c3ccc(Br)cc3)cc2C(=O)O)ccc1O` was run?
Its growth is 110% (inactive).

How did the growth turn out when `COc1cc2nnc3c4cccnc4[nH]c3c2cc1OC` was run?
The growth was -3.59% (active).

With `CCNC(=O)Oc1ccc(/C(=C(\C)c2ccc(Cl)cc2)c2ccc(OCCN(CC)CC)cc2)cc1` as the molecule, how does the growth read?
The growth was -50.6% (active).

`CCc1nc(N)nc(N)c1C#CC(C)c1cc(-c2ccnc(C)c2)c2oc(C)nc2c1` (centres undefined) was tested. Which growth did it give?
The growth was 36.7% (inactive).

Which growth does the source give for `CC1=C(O)C(=O)C(C(C#N)(C#N)C(C#N)C#N)C1` (centres undefined) here?
Its growth is 113% (inactive).

For `CN(C)c1ccc(NC(=O)c2ccc(/C=C/C(=O)c3ncc[nH]3)cc2)cc1`, which growth is on record?
The growth was 87.9% (inactive).

With `CN(C)c1ccc(N=Nc2ccccn2)c(O)c1` as the molecule, how does the growth read?
Its growth is 13.8% (inactive).

For `O=C1C=CC(=O)N1c1ccc2c(c1)Cc1cc(F)ccc1-2`, which growth is on record?
Its growth is 94.4% (inactive).

`CCCCn1cnc2c(Sc3c([N+](=O)[O-])ncn3C)nc(N)nc21` was tested. Which growth did it give?
The growth was 93.9% (inactive).

With `NC(CSC(c1ccccc1)(c1ccccc1)c1ccc(Cl)cc1)C(=O)O` (centres undefined) as the molecule, how does the growth read?
The growth was 22.6% (inactive).

`Oc1ccc(N=Cc2ccccc2O)cc1` was tested. Which growth did it give?
Its growth is 73.6% (inactive).

For `Clc1ccc2c(NCCNc3nc(N4CCCCC4)nc4ccccc34)ccnc2c1`, which growth is on record?
Its growth is -79.8% (active).

With `CCN1CCN(c2nc(NCCCNc3ccnc4cc(Cl)ccc34)c3ccccc3n2)CC1` as the molecule, how does the growth read?
Its growth is -73.5% (active).

For `CCOC(=O)c1sc(Nc2ccc(Cl)cc2)nc1C`, which growth is on record?
Its growth is 36.7% (inactive).

`CN1C(=O)C2(SCC(C(=O)NCc3ccccc3)N2C(=O)C2CCCCC2)c2ccccc21` (centres undefined) was tested. Which growth did it give?
Its growth is 94.1% (inactive).

With `CSc1ccc(-c2ccccc(=O)c2O)cc1` as the molecule, how does the growth read?
Its growth is 15.6% (inactive).

`CC(=O)c1cc2c(N)c(C(=O)Nc3cccc(F)c3C)sc2nc1C` was tested. Which growth did it give?
Its growth is 94% (inactive).

For `COc1ccc2c(c1)C(=O)/C(=C/c1ccccn1)CC2`, which growth is on record?
Its growth is 72.7% (inactive).

`O=C(Cc1ccc(/C=C/C(=O)c2ncc[nH]2)cc1)Nc1ccccc1` was tested. Which growth did it give?
The growth was 98.2% (inactive).

Which growth does the source give for `COc1cccc2c1C(=O)c1c(O)c3c(c(O)c1C2=O)C[C@](O)(C(=O)CO)C[C@H]3O[C@@H]1C[C@@H](NC(=O)CCCN(C)C2(c3ccc(F)cc3)CC3CCC2C3)[C@H](O)[C@@H](C)O1` (some centres undefined) here?
The growth was -83.2% (active).

`COc1cccc2c1C(=O)c1c(O)c3c(c(O)c1C2=O)C[C@](O)(C(=O)CO)C[C@H]3O[C@@H]1C[C@@H](NC(=O)CCCCCN(C)C2(c3ccc(F)cc3)CC3CCC2C3)[C@H](O)[C@@H](C)O1` (some centres undefined) was tested. Which growth did it give?
Its growth is -70.9% (active).
